Reference: PubChem BioAssay (NCI)
About 83,000 compounds went through this panel and 20% of them were active in at least one assay; those are over-represented in the sample as a whole.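 Negative percent growth values reflect cell death: -40 means 40% of the cells present at the start died, and -100 means all died.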 Activity calls are given as the source filed them. The calls were made as follows: active = growth percent below 10; inactive = the rest.

Tests used:
Assay in all cases: NCI-60 one-dose screen, 48 h (100 = growth as untreated, 0 = no growth, -100 = all killed)
[1] = test system: DU-145 prostate; conditions: 10 µM unless noted
[2] = test system: K-562 leukemia; conditions: 10 µM unless noted
[3] = test system: MALME-3M melanoma; conditions: 10 µM unless noted
[4] = test system: MDA-MB-231 breast; conditions: 10 µM unless noted
[5] = test system: RXF 393 renal; conditions: 10 µM unless noted
[6] = test system: SF-268 CNS; conditions: 10 µM unless noted
[7] = test system: SF-295 CNS; conditions: 10 µM unless noted
[8] = test system: SF-539 CNS; conditions: 10 µM unless noted
[9] = test system: UACC-257 melanoma; conditions: 10 µM
[10] = test system: HCT-15 colon; conditions: 10 µM unless noted
[11] = test system: HT29 colon; conditions: 10 µM unless noted
[12] = test system: SNB-75 CNS; conditions: 10 µM unless noted
[13] = test system: SNB-19 CNS; conditions: 10 µM unless noted
[14] = test system: U251 CNS; conditions: 10 µM unless noted
[15] = test system: PC-3 prostate; conditions: 10 µM unless noted
[16] = test system: SK-MEL-5 melanoma; conditions: 10 µM unless noted
[17] = test system: UACC-62 melanoma; conditions: 10 µM unless noted
[18] = test system: LOX IMVI melanoma; conditions: 10 µM unless noted
[19] = test system: SK-MEL-28 melanoma; conditions: 10 µM unless noted
[20] = test system: M14 melanoma; conditions: 10 µM unless noted

Measured: growth

NS(=O)(=O)c1ccc(Nc2nc(N/N=C/c3ccc(C(F)(F)F)cc3)nc(Nc3ccccc3)n2)cc1
inactive: [1] 39.3% | [2] 17.5% | [3] 22.4% | [4] 26.1% | [6] 50.4% | [8] 23.8% | [9] 39.6% | [10] 31.3% | [11] 11.4% | [12] 42% | [13] 33.8% | [14] 18.6% | [15] 14.4% | [16] 34.5% | [17] 14.9% | [19] 27.2%
active: [5] -39.5% | [7] 4.66% | [18] 9.92%

Cc1ccc(-c2csc(N/N=C/c3nc4ccccc4n3C3CC3)n2)cc1
active: [2] -55.8% | [3] -72.9% | [16] 5.51%
inactive: [1] 105% | [4] 80.4% | [5] 71.6% | [6] 80.1% | [7] 96.8% | [8] 66% | [9] 79.7% | [20] 89% | [10] 80.6% | [12] 22% | [13] 81.2% | [14] 43.8% | [15] 61.6% | [17] 95.1% | [19] 103%

O=C(Cn1cc(CN2C(=O)c3ccc([N+](=O)[O-])cc3C2=O)nn1)Nc1ccccc1Br
inactive: [1] 113% | [2] 98.5% | [3] 99.5% | [4] 103% | [5] 119% | [6] 106% | [7] 108% | [8] 107% | [9] 106% | [20] 101% | [10] 102% | [12] 87.5% | [13] 102% | [14] 109% | [15] 102% | [16] 104% | [17] 90.7% | [18] 116% | [19] 108%

CC1COc2c(N3CCN(C)CC3)c(F)cc3c(=O)c(C(=O)N/N=C/c4cc[nH]c4)cn1c23 (configuration not stated)
active: [2] -27.8% | [3] -3.02% | [9] -74.5% | [20] -79.8% | [13] 9.01% | [14] -41.6% | [18] -88.5%
inactive: [1] 42% | [4] 44.4% | [5] 16% | [6] 59.1% | [7] 70.3% | [8] 38.5% | [10] 47.1% | [12] 74.4% | [15] 27.9% | [16] 25.3% | [17] 76% | [19] 57.3%

ClC(Cl)c1nc(-c2cccs2)n2nc(-c3ccccc3)cc2n1
active: [1] -24.3% | [4] -26.9% | [5] -73.2% | [6] 6.38% | [7] -27.6% | [8] -44% | [10] 0.506% | [11] -3.99% | [13] -5.22% | [14] -9.39% | [15] -32.3% | [19] -45.9%
inactive: [2] 27.9% | [3] 67.7% | [9] 16.3% | [12] 48% | [16] 89.8% | [17] 23.6% | [18] 83.5%

O=C(Nc1cccc(Cl)c1)Nc1nc2ccc(-c3cccc4ccccc34)cc2s1
inactive: [1] 42.7% | [2] 17.9% | [3] 42.8% | [4] 75.2% | [5] 84.4% | [6] 66.7% | [7] 63.4% | [8] 87% | [9] 50.6% | [20] 68.7% | [10] 34.1% | [11] 49.4% | [13] 56.4% | [14] 35.4% | [16] 54.4% | [17] 42.3% | [19] 73.3%

CCCCCCNC(=O)Oc1ccc(/C(=C(\C)c2ccc(Cl)cc2)c2ccc(OCCN(C)C)cc2)cc1
active: [2] 4.21% | [3] -33.7% | [20] 3.61% | [10] 7.58% | [18] -67.8%
inactive: [1] 83.4% | [4] 58.5% | [5] 46% | [6] 65.4% | [7] 84.8% | [8] 42% | [9] 18.9% | [12] 75.8% | [13] 60.8% | [14] 46% | [15] 56% | [16] 47.9% | [17] 84.7% | [19] 75%

COc1ccc(Cn2cc3c(c2-c2ccccc2)CCCc2cnoc2-3)cc1[N+](=O)[O-]
inactive: [1] 84.2% | [2] 17.8% | [3] 60.5% | [4] 75.2% | [5] 49.6% | [6] 78.5% | [7] 69.5% | [8] 70.5% | [9] 75.3% | [20] 51% | [10] 27.3% | [13] 75.6% | [14] 77.5% | [15] 69.5% | [16] 71.5% | [17] 52.1% | [18] 87.8% | [19] 76.9%

Nc1nc(-c2cccc([N+](=O)[O-])c2)c(N=Nc2ccccc2[N+](=O)[O-])s1
active: [4] -54.1% | [5] -67.7% | [8] -73.3% | [12] -14.7% | [14] -79.5% | [18] 6.53%
inactive: [1] 37.4% | [2] 50.8% | [3] 53.9% | [6] 19.6% | [7] 26.6% | [9] 103% | [20] 50.7% | [10] 43.8% | [13] 12.4% | [15] 46.4% | [16] 47% | [17] 66.1% | [19] 88.4%
